Read-out in assay [1]: Interleukin-8 (IL8), CXCL8 (gene 3576)
Description: BSK_CASM3C_IL8: BioMAP Diversity Plus: CASM3C Assay for Interleukin-8 (IL8) Biomarker Activity (AID 2283042).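 Further: IL-8 protein level quantified by ELISA.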 The settings on record: primary human coronary artery smooth muscle cells; actives raise or lower the signal.

Read-out in assay [2]: Human Leukocyte Antigen - DR isotype (HLADR), HLA-DRA (gene 3122)
Description: BSK_CASM3C_HLADR: BioMAP Diversity Plus: CASM3C Assay for Human Leukocyte Antigen - DR isotype (HLADR) Biomarker Activity (AID 2283043).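 Further: cell-surface HLA-DR protein level quantified by ELISA.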 The settings on record: primary human coronary artery smooth muscle cells; actives raise or lower the signal.

Read-out in assay [3]: Macrophage colony-stimulating factor (MCSF), CSF1 (gene 1435)
Put plainly: BSK_CASM3C_MCSF: BioMAP Diversity Plus: CASM3C Assay for Macrophage colony-stimulating factor (MCSF) Biomarker Activity (AID 2283044).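 Further: M-CSF protein amount quantified by ELISA after 24 h exposure.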 The settings on record: primary human coronary artery smooth muscle cells; actives raise or lower the signal.

Read-out in assay [4]: Low-density lipoprotein receptor (LDLR), LDLR (gene 3949)
Description: BSK_CASM3C_LDLR: BioMAP Diversity Plus: CASM3C Assay for Low-density lipoprotein receptor (LDLR) Biomarker Activity (AID 2283045).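 Further: LDLR protein level on the cell surface quantified by ELISA.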 The settings on record: primary human coronary artery smooth muscle cells; actives raise or lower the signal.

Read-out in assay [5]: Monocyte Chemoattractant Protein-1 (MCP1), CCL2 (gene 6347)
Put plainly: BSK_CASM3C_MCP1: BioMAP Diversity Plus: CASM3C Assay for Monocyte Chemoattractant Protein-1 (MCP1) Biomarker Activity (AID 2283046).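 Further: MCP-1 level quantified by ELISA 24 h after dosing.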 The settings on record: primary human coronary artery smooth muscle cells; actives raise or lower the signal.

Assay [6] is described as follows: BSK_CASM3C_Proliferation: Cell Proliferation Assessment in the BioMAP Diversity Plus: CASM3C Assay (AID 2283047).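 Further: sulforhodamine B total protein stain as relative cell number at 560 nm; sub-confluent cells exposed 48 h before staining; fitted both ways against DMSO so gain or loss of cell number.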 The settings on record: primary human coronary artery smooth muscle cells.
Read-out in assay [7]: Monokine induced gamma interferon (MIG), CXCL9 (gene 4283)
Description: BSK_CASM3C_MIG: BioMAP Diversity Plus: CASM3C Assay for Monokine induced gamma interferon (MIG) Biomarker Activity (AID 2283048).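 Further: MIG protein level measured by ELISA.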 The settings on record: primary human coronary artery smooth muscle cells; actives raise or lower the signal.

Read-out in assay [8]: serum amyloid A (SAA), SAA1 (gene 6288)
Description: BSK_CASM3C_SAA: BioMAP Diversity Plus: CASM3C Assay for serum amyloid A (SAA) Biomarker Activity (AID 2283049).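 Further: SAA protein level quantified by ELISA.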 The settings on record: primary human coronary artery smooth muscle cells; actives raise or lower the signal.

A short description of assay [9]: BSK_CASM3C_SRB: Viability Assessment in the BioMAP Diversity Plus: CASM3C Assay (AID 2283050).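 Further: total protein by SRB staining as cytotoxicity measure in parallel cultures; cells exposed to compound for 24 h.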 The settings on record: primary human coronary artery smooth muscle cells.
Read-out in assay [10]: Thrombomodulin, THBD (gene 7056)
Put plainly: BSK_CASM3C_Thrombomodulin: BioMAP Diversity Plus: CASM3C Assay for Thrombomodulin Biomarker Activity (AID 2283051).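 Further: thrombomodulin protein level measured by ELISA 24 h after dosing.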 The settings on record: primary human coronary artery smooth muscle cells; actives raise or lower the signal.

Read-out in assay [11]: Tissue Factor, F3 (gene 2152)
Description: BSK_CASM3C_TissueFactor: BioMAP Diversity Plus: CASM3C Assay for Tissue Factor Biomarker Activity (AID 2283052).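 Further: cell surface tissue factor protein level read by ELISA.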 The settings on record: primary human coronary artery smooth muscle cells; actives raise or lower the signal.

Read-out in assay [12]: Interferon-gamma inducible Protein 10 (IP10), CXCL10 (gene 3627)
Description: BSK_hDFCGF_IP10: BioMAP Diversity Plus: hDFCGF Assay for Interferon-gamma inducible Protein 10 (IP10) Biomarker Activity (AID 2283053). The settings on record: primary human foreskin fibroblasts; actives raise or lower the signal. Summed up:
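IP-10 levels, quantified by ELISA, are taken from human foreskin fibroblast cultures 24 h after chemical treatment, with DMSO serving as negative control and baseline for bidirectional analysis.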

Read-out in assay [13]: Urokinase-type plasminogen activator receptor (uPAR), PLAUR (gene 5329)
Put plainly: BSK_CASM3C_uPAR: BioMAP Diversity Plus: CASM3C Assay for Urokinase-type plasminogen activator receptor (uPAR) Biomarker Activity (AID 2283054).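 Further: cell-surface uPAR protein level quantified by ELISA.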 The settings on record: primary human coronary artery smooth muscle cells; actives raise or lower the signal.

Read-out in assay [14]: Vascular cell adhesion molecule 1 (VCAM1), VCAM1 (gene 7412)
Description: BSK_CASM3C_VCAM1: BioMAP Diversity Plus: CASM3C Assay for Vascular cell adhesion molecule 1 (VCAM1) Biomarker Activity (AID 2283055).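 Further: VCAM-1 protein level quantified by ELISA on the cells.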 The settings on record: primary human coronary artery smooth muscle cells; actives raise or lower the signal.

Read-out in assay [15]: Collagen III, COL3A1 (gene 1281)
Put plainly: BSK_hDFCGF_CollagenIII: BioMAP Diversity Plus: hDFCGF Assay for Collagen III Biomarker Activity (AID 2283056). The settings on record: primary human foreskin fibroblasts; actives raise or lower the signal. The essentials: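 Human foreskin primary fibroblasts were exposed to test chemicals for 24 h, after which collagen III was quantified by ELISA. Activity was fitted bidirectionally against DMSO as negative control and baseline.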

Read-out in assay [16]: Epidermal growth factor receptor (EGFR), EGFR (gene 1956)
Description: BSK_hDFCGF_EGFR: BioMAP Diversity Plus: hDFCGF Assay for Epidermal growth factor receptor (EGFR) Biomarker Activity (AID 2283057). The settings on record: primary human foreskin fibroblasts; actives raise or lower the signal. Summed up:
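Measured by ELISA: EGFR levels on primary human foreskin fibroblasts 24 h after chemical treatment, analysed relative to DMSO with bidirectional fitting.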

Read-out in assay [17]: Interleukin-8 (IL8), CXCL8 (gene 3576)
Put plainly: BSK_hDFCGF_IL8: BioMAP Diversity Plus: hDFCGF Assay for Interleukin-8 (IL8) Biomarker Activity (AID 2283058). The settings on record: primary human foreskin fibroblasts; actives raise or lower the signal. The essentials:
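hDFCGF human dermal fibroblasts; 24 h chemical exposure; IL-8 by ELISA; bidirectional curve fit vs DMSO baseline; gain or loss of signal scored.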

The nature of assay [18]: BSK_hDFCGF_Proliferation: Cell Proliferation Assessment in the BioMAP Diversity Plus: hDFCGF Assay (AID 2283059).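 Further: curves fitted for both rise and fall of signal versus DMSO baseline.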 The settings on record: primary human foreskin fibroblasts. Summed up:
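This proliferation readout used SRB total-protein staining of human foreskin fibroblasts […], normalized to DMSO with bidirectional curve fitting.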

Assay [19] is described as follows: BSK_hDFCGF_SRB: Viability Assessment in the BioMAP Diversity Plus: hDFCGF Assay (AID 2283061).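 Further: cells exposed to compound for 24 h before the read.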 The settings on record: primary human foreskin fibroblasts. Summed up: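 Human foreskin primary fibroblasts were treated with compound and assessed 24 h after dosing. Total protein was measured by sulforhodamine B staining (0.1% SRB after 10% TCA fixation, 560 nm read) as a cytotoxicity marker, with bidirectional fitting against DMSO baseline.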

Each structure is given as a SMILES string. Activity calls are given as the source filed them. How the source made its calls: active means hit-call score of the fitted dose curve at least 0.9, where 1 is the maximum; inactive means score below 0.9.

For the molecule `C=C(C)C(=O)OCCOCCOCCOCCOC(=O)C(=C)C`, the outcome in assay [1], in assay [3], in assay [4], in assay [5], in assay [6] and in assay [7] was inactive. Besides, the outcome in assay [8], in assay [9], in assay [10], in [11], in assay [12] and in [13] was inactive. Further, the result in assay [14], in assay [15], in [16], in assay [17], in assay [18] and in assay [19] was inactive. In addition, the concentration at half-maximal activity (AC50) in assay [2] is 1.44 µM (active).
In the case of `CS(=O)(=O)c1ccc(C2=C(c3ccccc3)C(=O)OC2)cc1`, the outcome in assay [1], in assay [2], in [3], in assay [4], in [5] and in assay [6] was inactive. Also, the result in assay [7], in assay [8], in assay [9], in assay [10], in assay [11] and in assay [12] was inactive. For the same molecule, the outcome in [13], in assay [14], in assay [15], in [16], in assay [17] and in assay [18] was inactive. Further, the outcome in assay [19] was inactive.
With `Clc1cc(Cl)c(-c2c(Cl)c(Cl)cc(Cl)c2Cl)cc1Cl`, the outcome in assay [1], in [2], in [3], in assay [4], in [5] and in [7] was inactive. The result in assay [8], in assay [9], in [10], in assay [11], in assay [13] and in assay [14] was inactive. In assay [16], the outcome was inactive. In addition, the AC50 in [6] is 0.023 µM (active); in [12], 16 µM (active); in [15] it was 4.19 µM (active); in assay [17] it was 15.8 µM (active); in assay [18], 3.7 µM (active); in assay [19], 14.7 µM (active).
Turning to `CCN(CC)C(=O)N(CC)CC`, the outcome in assay [1], in [2], in [3], in assay [4], in assay [5] and in [6] was inactive. The outcome in assay [7], in assay [8], in assay [9], in assay [10], in assay [11] and in [12] was inactive. Also, the result in assay [13], in assay [14], in assay [15], in assay [16], in [17] and in assay [18] was inactive. Also, the result in assay [19] was inactive.
For the molecule `O=C1OC2(c3ccccc31)c1ccc(O)c(Br)c1Oc1c2ccc(O)c1Br`, the result in assay [1], in assay [2], in [3], in assay [4], in [5] and in assay [6] was inactive. The result in assay [7], in assay [8], in assay [9], in assay [10], in assay [11] and in assay [13] was inactive. Moreover, the result in [14], in assay [15], in [16], in assay [17] and in assay [19] was inactive. Besides, the concentration at half-maximal activity (AC50) in [12] and in assay [18] was 20 µM (active) each time.
With `CCCCCC(C=O)=Cc1ccccc1`, the outcome in assay [1], in assay [4], in assay [7], in [8], in assay [10] and in assay [12] was inactive. The outcome in [16] and in [17] was inactive. Also, the half-maximal activity concentration (AC50) in [2] is 31 µM (active); in assay [3], 31.9 µM (active); in assay [5], 27.5 µM (active); in assay [6] it was 30.1 µM (active); in assay [9], 33.5 µM (active); in assay [11], 20 µM (active). The half-maximal activity concentration (AC50) was 39.3 µM (active) in assay [13]; 31.2 µM (active) in [14]; 31 µM (active) in assay [15]; 31.4 µM (active) in assay [18]; 31.5 µM (active) in [19].

A word on the AC50: it is the concentration at which the activity in the assay is half-maximal.

The values are drawn from PubChem BioAssay (EPA / NIEHS).
